Most compounds without a hit are left out; they make up all but 31% or so of the library.
CYP2C9 inhib: blocks human cytochrome P450 2C9; AID 777; 20% of 96,000 active; CYP2C9 Supersomes, luciferin-H conversion, luminescence; P11712; inhibition, % at 5 µM;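 active means blocking of liver enzyme CYP2C9 beyond about 50% at 5 µM, limit read from the data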
Target sequence (P11712 whole entry, looked up): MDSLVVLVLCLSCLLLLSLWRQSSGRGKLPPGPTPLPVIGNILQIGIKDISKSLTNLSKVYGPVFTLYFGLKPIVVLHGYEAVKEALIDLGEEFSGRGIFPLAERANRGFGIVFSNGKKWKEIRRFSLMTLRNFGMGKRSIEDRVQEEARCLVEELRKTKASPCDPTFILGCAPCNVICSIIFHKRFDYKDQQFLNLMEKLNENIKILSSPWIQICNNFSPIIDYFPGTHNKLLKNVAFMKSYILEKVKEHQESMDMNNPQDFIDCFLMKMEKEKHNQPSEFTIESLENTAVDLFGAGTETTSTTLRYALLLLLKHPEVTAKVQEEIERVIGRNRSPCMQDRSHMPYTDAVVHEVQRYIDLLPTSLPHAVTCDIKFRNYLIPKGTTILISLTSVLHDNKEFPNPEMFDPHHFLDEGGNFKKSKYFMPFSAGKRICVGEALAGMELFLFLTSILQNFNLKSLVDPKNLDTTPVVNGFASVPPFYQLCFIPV
CYP2C9 activ: activators of human CYP2C9; activation factor at 5 µM; P11712; recombinant CYP2C9, luciferin-H conversion, luminescence; active compounds read high; factor 1 = untreated enzyme, 0 = blocked; 1.4% of 96,000 active;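 active means activation factor of 2 or more for CYP2C9 at a 5 µM dose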
PLAP act: activators of human placental alkaline phosphatase | P05187 | purified PLAP enzyme, luminescent substrate read-out; active compounds read high | activation fold at 20 µM | 1.2% of 96,000 active | AID 696; in the data active means activation fold above about 2
CYP2C19 activ: cytochrome P450 2C19 (human) activation. recombinant CYP2C19, luciferin-H EGE luminescence; active compounds read high; 0 = fully inhibited enzyme, 1 = untreated enzyme. activation factor at 5 µM. 96,000 tested, under 10 active;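 active means activation factor of at least 2 at 5 µM in the primary screen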
CYP2C19 inh: blocks human cytochrome P450 2C19; P33261; CYP2C19 Supersomes, luciferin-H EGE luminescence, 30 min; inhibition, % at 5 µM; 21% of 96,000 active; AID 778;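 active means CYP2C19 inhibition above a set limit at 5 µM in the primary screen, cut at about 50% in these data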
A number is an active result; n = inactive.

SMILES | CYP2C9 inhib | CYP2C9 activ | PLAP act | CYP2C19 activ | CYP2C19 inh
O=S(Cc1ccc(Cl)cc1)CC(O)COc1ccc(Cl)cc1 (stereo unspecified) | n | n | n | n | n
O=C1CN(C(=O)c2ccc(Br)o2)C(c2ccccc2)c2cc(Br)ccc2N1 (stereo unspecified) | 100 | n | n | n | 96
CCC(C)NC(=O)CSc1nc2c(sc(=S)n2Cc2ccco2)c(=O)n1-c1ccccc1 (stereo unspecified) | n | n | n | n | n
O=C(CN1CCCCC1)N1CCN(C(=O)CN2CCCCC2)CC1 | n | n | n | n | n
COc1ccc(OC)c2[nH]c(=O)c(CCNC(=O)c3ccc(S(=O)(=O)N(C)C)cc3)cc12 | n | n | n | n | n
CC(C)(C)SCCNC(=O)COc1ccc(Cl)cc1 | n | n | n | n | n
Cc1ccc2[nH]c3c(c2c1)CCC3=O | n | n | n | n | n
OC(c1ccccc1)C1CN(Cc2ccccc2)CCC1(O)c1ccccc1 (stereo unspecified) | n | n | n | n | 67
CN(C)c1cccc(C(=O)NCC2CCCO2)c1 (stereo unspecified) | n | n | n | n | n
Cc1cc(NC(=O)c2ccco2)ncc1NC(=O)CCc1ccccc1 | n | n | n | n | n
CCc1ccc(NC(=O)c2ccccc2NC(=O)C2CCCO2)cc1 (stereo unspecified) | 59.2 | n | n | n | n
O=C1CN(C(=O)c2ccc(Br)o2)C(c2ccccc2)c2cc(Cl)ccc2N1 (stereo unspecified) | 100 | n | n | n | 86
Cc1nnc(NC(=O)CCC(=O)N2CCN(CCc3ccccc3)CC2)s1 | n | n | n | n | n
CCOC(=O)c1cccc(NC(=O)COC)c1 | n | n | n | n | n
CCOC(=O)C12CNC(=O)C(C(=O)OCC)(CNC1=O)C2 | n | n | n | n | n
CCn1c(SCC(=O)Nc2cc(OC)ccc2OC)nnc1C1CCCCC1 | n | n | n | n | 69
COC(=O)Nc1ccc(S(=O)(=O)N2CCCC(C(=O)Nc3cccc4c3OCCO4)C2)cc1 (stereo unspecified) | 83.1 | n | n | n | 63.9
CN(C)/C=C(/C(=O)c1ccc(Cl)cc1)S(=O)(=O)c1ccc(Cl)cc1 | n | n | n | n | 61.5
c1coc(CNc2ncnc3sc4c(c23)CCCCC4)c1 | 93 | n | n | n | 87
COc1ccc(NC(=O)CCc2ccccc2)cc1NC(=O)c1ccco1 | 66 | n | n | n | 62
O=C(COC(=O)CCS(=O)(=O)c1ccc(Cl)cc1)NC1CCCCC1 | n | n | n | n | n
CCOC(=O)c1ccc(Cn2c(-c3ccccc3)nnc2-c2ccccc2)o1 | 58 | n | n | n | n
Cc1ccc(C2CCN(C(=O)Nc3ccccc3)C2)cc1 (stereo unspecified) | n | n | n | n | 60
O=C(CSc1nnc(-c2ccccc2)n1-c1ccccc1)N1c2ccccc2Sc2ccccc21 | n | n | n | n | n
CCOc1cc(-c2nc(-c3ccccc3)c(-c3cc([N+](=O)[O-])ccc3C)[nH]2)ccc1O | 57 | n | n | n | n
SMILES | CYP2C9 inhib | CYP2C9 activ | PLAP act | CYP2C19 activ | CYP2C19 inh
CCc1nn(C(C)C(=O)N2CCc3ccccc3C2)c(=O)c2cc3occc3n12 (stereo unspecified) | 61 | n | n | n | 94
COc1ccc(-n2nnc3c(SCC(=O)Nc4ccc5c(c4)OCCO5)ncnc32)cc1 | n | n | n | n | n
CCOC(=O)N1CCC(NC(=O)CSCc2nc(-c3cccc(OC)c3)oc2C)CC1 | 67 | n | n | n | 57
O=S(=O)(/N=C(/Sc1ccccc1)c1ccccc1)c1ccccc1 | 96 | n | n | n | 96
COc1ccc(-c2cc(=O)oc3cc(OCc4nn[nH]n4)ccc23)cc1 | 76 | n | n | n | n
COc1ccc(OC)c(NC(=O)c2cc3ccccc3o2)c1 | n | n | n | n | n
O=C(Nc1cccc2ccccc12)/C(Cl)=C/c1ccccc1 | n | 3 | n | n | n
Brc1ccccc1Cn1c(-c2cncs2)nc2ccccc21 | n | n | n | n | n
CCOC(=O)C1CCCN(c2c(NCCN3CCCCC3CC)c(=O)c2=O)C1 (stereo unspecified) | n | n | n | n | n
CC1CCCC(NC(=O)COC(=O)c2ccc(N(C)C)cc2)C1C (stereo unspecified) | 54 | n | n | n | 83
CC(Oc1ccccc1)c1ccnn1S(=O)(=O)c1ccccc1 (stereo unspecified) | 64 | n | n | n | n
Cc1onc(-c2ccccc2)c1C(=O)Nc1nc(-c2ccc(F)c(F)c2)cs1 | 68 | n | n | n | 79
O=C(Nc1nnc(Cc2ccccc2)s1)c1ccco1 | n | n | n | n | n
COc1ccc(-c2n[nH]c(=S)n2CC(C)C)cc1 | 56.1 | n | 2.5 | n | 78.5
c1cncc(-c2nc(N3CCCCCC3)c3ccccc3n2)c1 | 77 | n | n | n | n
CC(C)CCNC(=O)C1CC(c2cccc([N+](=O)[O-])c2)=NO1 (stereo unspecified) | n | n | n | n | n
O=C1c2ccc(Oc3ccc4c(c3)C(=O)N(CCCCO)C4=O)cc2C(=O)N1CCCCO | 85.9 | n | n | n | 83.7
CN=C(Nc1cc(C)nn1-c1ccccc1)c1ccccc1 | n | n | n | n | 81
CCC(=O)NCCc1nc2ccccc2[nH]1 | n | n | n | n | n
CCn1c(SCC(=O)N2CCc3ccccc32)nnc1-c1c[nH]c2ccccc12 | n | n | n | n | n
CCOC(=O)N1CCN(CCC(=O)Nc2ccc(Br)cc2)CC1 | 95 | n | n | n | 92
CCN(CC)C(=O)CSc1nnc(-c2ccco2)n1Cc1ccco1 | n | n | n | n | n
COCCN1C(=O)c2ccc(C(=O)O)cc2C1=O | 54.7 | n | n | n | n
CC1(C)CC(=O)C2=C(C1)Nc1ccccc1NC2c1cccnc1 (stereo unspecified) | n | n | n | n | n
CC(=O)N(CCC(Cc1ccccc1)c1ccc2c(c1)OCO2)Cc1ccc(Cl)cc1 (stereo unspecified) | 75 | n | n | n | 76
SMILES | CYP2C9 inhib | CYP2C9 activ | PLAP act | CYP2C19 activ | CYP2C19 inh
CC1(c2ccccc2)NC(=O)N(CC(=O)N2CCOCC2)C1=O (stereo unspecified) | n | n | n | n | n
COc1ccc(CNC(=O)C(OC(C)=O)c2ccccn2)cc1 (stereo unspecified) | n | n | n | n | n
Cc1ccccc1Cn1ccc(NC(=O)c2cc3nc(-c4ccco4)cc(C(F)(F)F)n3n2)n1 | 58 | n | n | n | 50
CCOC(=O)c1c(CC(C)C)csc1NC(C)=O | 62.3 | n | n | n | n
Clc1ccc(SCCn2ccnc2)cc1 | 60 | n | n | n | 90
CCCCn1c(SCC(=O)Nc2nnc(C)s2)nnc1-c1ccoc1C | 80.6 | n | n | n | n
O=C(NC1CCSC1=O)c1ccc(Cl)cc1 (stereo unspecified) | n | n | n | n | n
Cc1cc(C)n(-c2nc3c(c(=O)[nH]c(=O)n3C)n2CC(C)C)n1 | n | n | n | n | n

Source: PubChem (Sanford-Burnham Center for Chemical Genomics)
